According to article PMC7862700, “An all-to-all approach to the identification of sequence-specific readers for epigenetic DNA modifications on cytosine”:

Assays:
Test in all cases: DAPPL (digital affinity profiling via proximity ligation, sequencing); 10 mM Tris-HCl pH 7.5, 50 mM NaCl, 1 mM DTT, 4% glycerol, room temperature, 30 min; GST-TFs on glutathione beads, 16-mer random dsDNA library, 0.1% formaldehyde crosslink after washing; high values mean tight binding
Settings in all cases: protein: recombinant; tags: N-terminal GST; dsDNA, one strand shown
[1] = target: T1, EHF (Homo sapiens, UniProt Q9NZC4 1-300)
T1 sequence: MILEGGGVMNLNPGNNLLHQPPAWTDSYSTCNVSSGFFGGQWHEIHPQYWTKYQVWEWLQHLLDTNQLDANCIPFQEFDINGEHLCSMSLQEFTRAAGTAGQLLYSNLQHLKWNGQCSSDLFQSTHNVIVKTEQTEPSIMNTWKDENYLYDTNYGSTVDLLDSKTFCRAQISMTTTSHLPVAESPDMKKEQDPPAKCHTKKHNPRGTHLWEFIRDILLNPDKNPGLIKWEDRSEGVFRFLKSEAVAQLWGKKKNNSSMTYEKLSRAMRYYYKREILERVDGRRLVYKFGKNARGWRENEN
In short: (§1)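 A tag-only sample was pooled with DNA-barcoded human transcription factors that had been expressed in yeast as GST fusions and captured on glutathione beads. The pools were incubated for 30 min at room temperature with 200 nmole of a random double-stranded 16-mer DNA library in Tris/NaCl/DTT/glycerol buffer, then washed, crosslinked with 0.1% formaldehyde, proximity-ligated (BsaI/T4 ligase, 1 h, 37 °C), PCR-amplified and sequenced on an Illumina NextSeq500. Binding signal is each hexamer's read frequency for a factor divided by its frequency for the tag-only sample.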

[2] = target: ETV5 (Homo sapiens, UniProt P41161 1-510)
ETV5, sequence (P41161 whole entry): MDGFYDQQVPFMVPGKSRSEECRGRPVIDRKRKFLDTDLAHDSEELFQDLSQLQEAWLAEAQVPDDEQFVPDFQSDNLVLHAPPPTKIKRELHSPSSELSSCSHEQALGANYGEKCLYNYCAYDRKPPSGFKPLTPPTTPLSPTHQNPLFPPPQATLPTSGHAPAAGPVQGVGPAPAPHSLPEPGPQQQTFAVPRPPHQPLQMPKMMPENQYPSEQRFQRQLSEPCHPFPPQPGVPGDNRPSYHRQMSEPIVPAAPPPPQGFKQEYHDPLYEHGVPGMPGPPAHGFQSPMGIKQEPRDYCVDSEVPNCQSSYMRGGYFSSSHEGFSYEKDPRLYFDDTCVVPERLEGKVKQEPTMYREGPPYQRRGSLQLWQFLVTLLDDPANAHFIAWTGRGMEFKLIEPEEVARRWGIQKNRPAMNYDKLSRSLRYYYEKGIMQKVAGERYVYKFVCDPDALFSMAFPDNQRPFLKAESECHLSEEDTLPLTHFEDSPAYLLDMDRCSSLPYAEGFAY
In short: as §1

[3] = target: T2, ETV2 (Homo sapiens, UniProt O00321 1-342)
T2 sequence: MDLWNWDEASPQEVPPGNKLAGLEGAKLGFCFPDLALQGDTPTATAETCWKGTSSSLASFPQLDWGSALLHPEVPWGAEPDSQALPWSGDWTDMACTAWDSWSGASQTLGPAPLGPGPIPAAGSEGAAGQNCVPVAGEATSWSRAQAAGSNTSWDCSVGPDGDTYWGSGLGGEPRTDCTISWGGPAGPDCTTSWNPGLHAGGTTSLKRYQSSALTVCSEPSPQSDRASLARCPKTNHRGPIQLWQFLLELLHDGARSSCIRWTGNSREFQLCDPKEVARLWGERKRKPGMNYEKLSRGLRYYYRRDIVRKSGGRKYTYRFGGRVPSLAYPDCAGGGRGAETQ
In short: as §1

[4] = target: T3, ELF3 (Homo sapiens, UniProt P78545 1-371)
T3 sequence: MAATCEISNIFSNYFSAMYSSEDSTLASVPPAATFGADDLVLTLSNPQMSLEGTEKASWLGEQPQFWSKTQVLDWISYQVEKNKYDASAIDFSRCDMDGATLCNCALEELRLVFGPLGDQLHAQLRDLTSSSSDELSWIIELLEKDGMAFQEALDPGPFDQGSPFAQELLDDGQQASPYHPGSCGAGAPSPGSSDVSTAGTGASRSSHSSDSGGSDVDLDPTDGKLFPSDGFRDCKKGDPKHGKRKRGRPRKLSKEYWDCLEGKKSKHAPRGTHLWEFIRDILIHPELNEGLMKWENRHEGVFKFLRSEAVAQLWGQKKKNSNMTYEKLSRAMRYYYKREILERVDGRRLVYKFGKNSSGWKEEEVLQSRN
In short: as §1

[5] = target: T4, ERF (Homo sapiens, UniProt P50548 1-548)
T4 sequence: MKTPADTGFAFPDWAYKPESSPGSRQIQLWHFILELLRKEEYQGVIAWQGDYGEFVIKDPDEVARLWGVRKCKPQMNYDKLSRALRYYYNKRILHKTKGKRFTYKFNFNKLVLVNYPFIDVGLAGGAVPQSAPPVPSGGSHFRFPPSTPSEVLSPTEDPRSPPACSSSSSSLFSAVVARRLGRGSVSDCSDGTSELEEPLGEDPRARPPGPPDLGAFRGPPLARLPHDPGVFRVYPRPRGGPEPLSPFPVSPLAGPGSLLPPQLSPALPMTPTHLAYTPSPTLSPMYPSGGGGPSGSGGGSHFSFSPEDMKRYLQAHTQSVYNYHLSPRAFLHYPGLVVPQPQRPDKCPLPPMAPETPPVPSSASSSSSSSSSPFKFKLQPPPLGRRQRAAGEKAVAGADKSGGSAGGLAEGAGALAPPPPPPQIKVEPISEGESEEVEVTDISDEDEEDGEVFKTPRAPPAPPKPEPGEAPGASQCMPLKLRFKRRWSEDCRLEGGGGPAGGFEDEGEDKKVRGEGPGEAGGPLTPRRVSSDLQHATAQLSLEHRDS
In short: as §1

[6] = target: T5, ETS2 (Homo sapiens, UniProt P15036 1-469)
T5 sequence: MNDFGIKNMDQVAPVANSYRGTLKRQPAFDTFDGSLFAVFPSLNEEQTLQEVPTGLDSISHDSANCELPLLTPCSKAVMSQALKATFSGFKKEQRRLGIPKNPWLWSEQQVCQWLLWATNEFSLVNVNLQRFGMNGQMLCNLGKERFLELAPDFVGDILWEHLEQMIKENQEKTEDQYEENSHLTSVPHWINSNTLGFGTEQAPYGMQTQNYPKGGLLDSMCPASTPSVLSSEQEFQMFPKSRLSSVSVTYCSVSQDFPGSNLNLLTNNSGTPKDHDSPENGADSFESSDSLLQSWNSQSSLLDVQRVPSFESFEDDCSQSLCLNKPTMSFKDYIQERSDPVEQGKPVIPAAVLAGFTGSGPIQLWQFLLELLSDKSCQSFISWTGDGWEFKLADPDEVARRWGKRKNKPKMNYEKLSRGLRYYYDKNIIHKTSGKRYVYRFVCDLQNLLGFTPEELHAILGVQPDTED
In short: as §1

[7] = target: T6, ETV7 (Homo sapiens, UniProt Q9Y603 1-341)
T6 sequence: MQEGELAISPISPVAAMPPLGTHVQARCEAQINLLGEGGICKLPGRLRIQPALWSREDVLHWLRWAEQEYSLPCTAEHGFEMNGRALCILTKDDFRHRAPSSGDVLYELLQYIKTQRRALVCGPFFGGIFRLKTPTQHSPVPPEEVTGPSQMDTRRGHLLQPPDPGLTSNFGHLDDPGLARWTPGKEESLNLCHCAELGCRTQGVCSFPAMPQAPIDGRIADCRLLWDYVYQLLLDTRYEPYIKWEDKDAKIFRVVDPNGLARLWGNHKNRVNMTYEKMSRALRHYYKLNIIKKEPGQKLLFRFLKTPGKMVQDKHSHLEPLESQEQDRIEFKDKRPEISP
In short: as §1

CGAACG
binding signal [1]: 1 fold enrichment (6-mer frequency, TF over GST control)
binding signal [2]: 1.03 fold enrichment (6-mer frequency, TF over GST control)
binding signal [3]: 1.09 fold enrichment (6-mer frequency, TF over GST control)
binding signal [4]: 1.05 fold enrichment (6-mer frequency, TF over GST control)
binding signal [5]: 1.11 fold enrichment (6-mer frequency, TF over GST control)
binding signal [6]: 1.03 fold enrichment (6-mer frequency, TF over GST control)
binding signal [7]: 1.02 fold enrichment (6-mer frequency, TF over GST control)
